Laboratory results from PubChem BioAssay AID623959 (National Center for Advancing Translational Sciences (NCATS), 2012).
Among all 1,400 compounds or so, fewer than 10 were called active. Another 8% or so got no clear call; they are omitted. The list is a sample of the results. A number with no mark means an inactive call. Calls come from the whole dose curve; as a rule, active = well fitted curve in the direction sought with a large enough effect; inconclusive = small, poorly fitted or top-dose-only effect, or another doubt; inactive = no such curve, though single readings can be large or run the other way.

Target: Transient receptor potential cation channel subfamily V member 1 (Homo sapiens) (UniProt Q8NER1)
Experiment: qHTS Assay for Compounds that Act as Potentiators of the Vanilloid Receptor 1: Hit Validation; for activity change, positive = potentiation: % of control where 0% means no effect
Conditions: TRPV1-expressing cells, Fluo-8 calcium influx, capsaicin EC20; series mostly up to 42.1 µM; activity change, positive = potentiation: at the top concentration
Text: The transient receptor potential ion channel, family V, number 1, (TRPV1) is one of the most important molecular transducers of painful stimuli and a potential target for analgesic drug development. Although recent clinical trials with orthosteric antagonists have not produced a successful drug because of a hyperthermia side effect and their tendency to block thermal noxious pain, this ion channel is undeniably well placed in the pain pathway, and the idea of blocking pain signals before they enter the CNS is an excellent concept and of proven efficacy when TRPV1 agonists are used. We propose a new approach involving allosteric modulation to impose an activity-dependent constraint within the context of inflammation and tissue damage that would alter the responsiveness of the channel in a way that an orthosteric vanilloid antagonist cannot achieve. We believe that the allosteric modulator approach has not been explored for this target. The main goal of this proposal is to identify additional, new, potent allosteric modulators of TRPV1 that can be used to investigate TRPV1 function. Our recent report provides evidence of proof of concept, but the compounds are just at the edge of utility in terms of potency. […] The question of whether they can be used as analgesic agents is complex, but if suitable compounds are identified then testing for analgesic properties will be conducted. Compounds identified as agonists were re-tested in the primary screen for hit validation. NIH Chemical Genomics Center [NCGC] NIH Molecular Libraries Probe Centers Network [MLPCN] MLPCN Grant: MH089480 Assay Submitter (PI): Michael Iadarola, National Institute of Dental and Cranofacial Research
Upon TRPV1 activation in TRPV1 cells, the channel opens and extracellular cations flow through the channel into the cytosol. A calcium binding dye (Fluo-8) becomes fluorescent when bound to calcium. This dye is pre-loaded into cells and is used as a marker for calcium influx. The amount of accumulated calcium is precisely quantified using the FDSS kinetic reader and the calcium dye. For the HTS assay, freshly prepared cells are plated at a density of 2000/well in 3 ul medium in 1536-well plates and cultured overnight at 35.5C. Cells will be loaded with 1 ul of the homogeneous calcium dye (ABD Bioquest) at room temperature for 40 to 90 minutes. Plates will be loaded into the FDSS kinetic reader and a 1 sec / cycle for 10 second baseline signal will be measured. Compound library will then be added with a pintool at 23 nl and measured kinetically for 3 minutes. This portion of the read is considered the agonist portion of the screen. Following the 3 minutes of incubation, an on board pipettor will deliver 1 ul of capsaicin for a final concentration equal to the EC20. Signal will be measured kinetically for an additional 2 minutes. This portion of the read is considered the allosteric enhancer portion of the screen. The FDSS reader has a standard filter set capable of measuring calcium bound Fluo-8 (ex=480 and em=520 nm).
Potency is the fitted concentration of half-maximal effect.

Transient receptor potential cation channel subfamily V member 1 (Homo sapiens), sequence (Q8NER1 whole entry, looked up): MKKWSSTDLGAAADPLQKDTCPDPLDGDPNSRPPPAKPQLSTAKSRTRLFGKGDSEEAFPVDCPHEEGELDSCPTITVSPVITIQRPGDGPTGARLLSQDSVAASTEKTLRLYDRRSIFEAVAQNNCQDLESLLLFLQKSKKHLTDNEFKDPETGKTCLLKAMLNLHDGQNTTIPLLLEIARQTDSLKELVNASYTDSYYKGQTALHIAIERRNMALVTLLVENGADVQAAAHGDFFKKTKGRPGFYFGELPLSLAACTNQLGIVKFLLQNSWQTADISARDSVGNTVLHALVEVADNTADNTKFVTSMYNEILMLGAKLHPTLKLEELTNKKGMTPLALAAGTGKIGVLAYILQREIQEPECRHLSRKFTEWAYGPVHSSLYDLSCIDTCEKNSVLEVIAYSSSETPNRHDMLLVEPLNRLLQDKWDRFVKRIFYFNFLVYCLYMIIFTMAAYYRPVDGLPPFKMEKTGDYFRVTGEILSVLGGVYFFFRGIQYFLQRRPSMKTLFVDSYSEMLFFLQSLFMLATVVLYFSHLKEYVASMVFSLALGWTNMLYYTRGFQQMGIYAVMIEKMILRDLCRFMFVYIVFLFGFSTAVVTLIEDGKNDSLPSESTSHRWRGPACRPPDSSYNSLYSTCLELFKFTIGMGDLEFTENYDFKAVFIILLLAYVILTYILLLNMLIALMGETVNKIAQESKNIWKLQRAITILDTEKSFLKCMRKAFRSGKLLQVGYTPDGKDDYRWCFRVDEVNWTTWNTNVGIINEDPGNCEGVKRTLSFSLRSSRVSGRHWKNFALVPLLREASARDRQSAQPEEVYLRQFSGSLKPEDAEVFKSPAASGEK

Row | SMILES | activity change, positive = potentiation | Potency
1 | O=C(O)c1coc2ccccc12 | -8.38% | –
2 | CCC(=O)N(CCc1ccccc1)Cc1cc2cccc(C)c2[nH]c1=O | -38.2% | –
3 | COc1cccc(/C=C/C(=O)Nc2cccc(C(C)=O)c2)c1OC | -16.5% | –
4 | COc1ccc(Cc2c(N)nc(C)nc2N)cc1 | -6.3% | –
5 | COc1ccc2c(c1)C(c1ccc(Cl)cc1)NC(=O)C2 (centres undefined) | -5.08% | –
6 | COc1ccc(-n2c(SCC(N)=O)nc3nc4c(cc3c2=O)COC(C)(C)C4)cc1 | 13.3% | –
7 | COc1cc(C)nc(-c2csc(C)n2)n1 | 7.2% | –
8 | COc1ccc(C(C#N)c2cnccn2)cc1OC (centres undefined) | 4.57% | –
9 | Cc1cnc(NC(=O)c2cc3c(s2)CCCC3)s1 | -38.8% | –
10 | COc1ccc(CNC(=O)C2(CC3CC(c4ccccc4)=NO3)CCN(C(=O)C3CCCC3)CC2)cc1 (centres undefined) | -5.73% | –
11 | COc1ccc(C(=O)NC(CC(C)C)C(=O)O)cc1OC (centres undefined) | 3.51% | –
12 | COC(=O)C(C(=O)Nc1nc2ccccc2s1)C1CCCC1 (centres undefined) | -7.89% | –
13 | Cc1sc2ncn(CC(=O)Nc3cccc(S(N)(=O)=O)c3)c(=O)c2c1-c1ccccc1 | -4.7% | –
14 | C(=N\Nc1nn2cnnc2c2ccccc12)/c1ccco1 | -9.75% | –
15 | CC(=O)c1cc(-c2ccc(F)cc2)n(CCC(=O)Nc2cccnc2)c1C | -38.3% | –
16 | CCOC(=O)c1c(C)c(C(=O)NCC2CCCO2)c(C)n1C (centres undefined) | -7.81% | –
17 | O=C(O)c1ccc(Br)cn1 | -5.55% | –
18 | CCOc1ccc(-c2cccc(NS(=O)(=O)c3cc([N+](=O)[O-])ccc3Cl)c2)nn1 | 2.27% | –
19 | COC(=O)CCC(=O)OC1(C)C(=O)C=C2C=C(C3CC3)N(c3ccccc3)C=C2C1=O (centres undefined) | -6.19% | –
20 | CC(=O)NS(=O)(=O)c1ccc(NC(=O)CC(C)c2ccccc2)cc1 (centres undefined) | -3.07% | –
21 | Cc1ccc(S(=O)(=O)NCC(c2cccnc2)N2CCOCC2)cc1 (centres undefined) | -3.52% | –
22 | Cn1nc(CC(=O)Nc2ccc3c(c2)OCCO3)c2ccccc2c1=O | 4.52% | –
23 | Cc1ncsc1CCC(=O)N1CCCC(Nc2ccc(C(C)C)cc2)C1 (centres undefined) | -39.8% | –
24 | CCS(=O)(=O)C1=NN2C(=N)/C(=C\c3ccc(OCCOc4cccc(OC)c4)c(OC)c3)C(=O)N=C2S1 | -8.22% | –
25 | Cc1nc(C(F)(F)F)ccc1C(=O)Nc1ccc(C(F)(F)F)cn1 | -36.1% | –
26 | Cc1c(Cl)ccc2sc(NC(=O)c3ccco3)nc12 | -36% | –
27 | CC(=O)c1ccc(Nc2ncnc3c2oc2ccccc23)cc1 | -38.7% | –

Row | SMILES | activity change, positive = potentiation | Potency
28 | COc1ccc(-[n+]2c(C)cc(/C=C3\Sc4ccccc4N3C)cc2C)cc1 | – | 5.7 µM (active)
29 | O=C1c2ccc(Oc3ccc([N+](=O)[O-])cc3)cc2C(=O)N1CCCO | -2.6% | –
30 | Cc1cc(C)c(NS(=O)(=O)c2ccc(NC(=O)CCC(=O)O)cc2)c(C)c1 | -6.46% | –
31 | COc1cc(OC)c(NC(=O)CCc2nc(-c3ccc(C)cc3)no2)cc1Cl | -4.21% | –
32 | Cn1c(=O)c2c(-c3ccccc3F)c3c(nc2n(C)c1=O)-c1ccccc1C3O (centres undefined) | -24.5% | –
33 | O=[N+]([O-])C1C(c2ccccc2)=NOC1c1ccccc1O (centres undefined) | -9.52% | –
34 | CCC(C)Sc1cccc(-c2nc3ccc(Cl)cn3c2NCc2ccccc2)c1 (centres undefined) | -38.7% | –
35 | Cc1cccc(-n2c(=O)[nH]c3c(C(N)=O)nc(CC(C)C)nc32)c1 | 0.951% | –
36 | Cc1nnc(SCC(=O)N(C)CC(=O)Nc2ccc(F)cc2)n1Cc1ccccc1 | -5.01% | –
37 | CN(Cc1c(O)ccc2c1oc(=O)c1ccccc12)C1CCCCC1 | -11.4% | –
38 | O=C(Cc1cccs1)Nc1cccc(-c2ccc3nncn3n2)c1 | 6.87% | –
39 | CCC(=O)Nc1cccc(NC(=O)c2ccc3c(c2)OCCO3)c1 | -9.67% | –
40 | CC(C)(C)c1ccc(/C=C/C(=O)Nc2ccncc2)cc1 | -38.6% | –
41 | COc1ccc(N=Nc2c(C)[nH][nH]c2=O)cc1 | 0.545% | –
42 | CCOC(=O)C1=C(O)C(=O)N(CCCn2ccnc2)C1c1ccc(C)cc1 (centres undefined) | 6.89% | –
43 | COCCN(CCOC)S(=O)(=O)c1ccc(C(=O)Nc2nnc(C3CC3)o2)cc1 | -6.89% | –
44 | Cc1ccc(NC(=O)CCS(=O)(=O)c2ccc3c(c2)NC(=O)C(C)S3)cc1Cl (centres undefined) | 1.02% | –
45 | CCc1ccc(NC(=O)C2CCCN(S(=O)(=O)c3c(C)[nH]c(=O)[nH]c3=O)C2)cc1 (centres undefined) | -5.4% | –
46 | O=C(/C=C/c1cccc2ccccc12)N1CCOCC1 | -31.4% | –
47 | Cc1cccc(NC(=S)NCC(c2cccnc2)N(C)C)c1C (centres undefined) | 5.7% | –
48 | CCNC(=O)NC(=O)C(C)OC(=O)c1cccn1C (centres undefined) | -7.78% | –
49 | NNC(=O)C1COc2cc3ccccc3cc2O1 (centres undefined) | -31.3% | –
50 | CCc1ccc(/C=N/NC(=O)c2c[nH]c3ccccc23)s1 | -39% | –
51 | CCOc1ccc(NS(=O)(=O)c2ccc(OCC(=O)NCCCOC)cc2)cc1 | 2.17% | –
52 | Cn1nc(C(C)(C)C)cc1C(=O)NCc1ccc(N2CCCC2=O)cc1 | -1.47% | –
53 | CCCCC(=O)Nc1ccc(C(=O)Nc2ccc(S(=O)(=O)N3CCCC3)cc2)cc1 | -8.84% | –
54 | Cc1nc(Nc2cccc(Cl)c2)c2oc3ccccc3c2n1 | -38.3% | –
